Only some compounds are listed: those with a hit (about 3.1% of all), similar ones and a draw of the others.
Cl transport mod – modulators of human KCC2 chloride dependent transport; Q9H2X9; KCC2 cells, thallium flux FluoZin-2 fluorescence; B-score of Tl+ flux slope (higher = more flux/activation; lower = inhibition) at 10 µM; 190,000 compounds, 2.2% hits;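 active means thallium flux slope and its plate-corrected score both differing from the plate sample mean at a set confidence after two filtering rounds, in either direction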;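 further: slope of fluorescence scaled to starting intensity during 10 to 20 s after thallium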
S1P3 antag – blocks the human S1P3 receptor; Q99500; CHO S1P3 NFAT-BLA reporter, FRET fluorescence, antagonist mode; inhibition, % at 4.98 µM; 170,000 compounds, 0.27% hits;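 active means inhibition above the plate cutoff, the mean inhibition of test wells on that plate plus 3 SD, cut at about 28% in these data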;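 further: cells challenged with S1P at its EC80 of 0.8 µM; blue over green emission ratio from cleaved BLA substrate after 4 h stimulation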
Target sequence (Q99500 whole entry, looked up): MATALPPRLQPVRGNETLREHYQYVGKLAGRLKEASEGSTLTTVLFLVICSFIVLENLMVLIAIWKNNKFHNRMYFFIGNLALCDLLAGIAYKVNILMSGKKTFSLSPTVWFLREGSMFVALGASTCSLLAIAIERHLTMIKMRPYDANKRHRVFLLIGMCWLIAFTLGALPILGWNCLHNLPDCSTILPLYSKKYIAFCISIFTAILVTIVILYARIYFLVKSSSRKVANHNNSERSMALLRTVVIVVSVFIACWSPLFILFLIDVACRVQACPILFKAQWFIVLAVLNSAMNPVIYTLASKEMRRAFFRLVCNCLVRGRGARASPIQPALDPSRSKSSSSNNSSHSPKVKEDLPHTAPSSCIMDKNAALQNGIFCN
PGE2 EP2 inh – blocks the human prostaglandin E2 receptor EP2 | P43116 | C6 glioma cells expressing human EP2, cAMP TR-FRET; cells stimulated with saturating PGE2 | inhibition, % at 25 µM | 260,000 compounds, 0.52% hits | AID 1422;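 active means percent inhibition above 40 after rounding to a whole number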;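 further: rat C6 glioma host cells with rolipram phosphodiesterase inhibitor present; the protocol text gives 20 µM as final concentration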
Target sequence (P43116 whole entry, looked up): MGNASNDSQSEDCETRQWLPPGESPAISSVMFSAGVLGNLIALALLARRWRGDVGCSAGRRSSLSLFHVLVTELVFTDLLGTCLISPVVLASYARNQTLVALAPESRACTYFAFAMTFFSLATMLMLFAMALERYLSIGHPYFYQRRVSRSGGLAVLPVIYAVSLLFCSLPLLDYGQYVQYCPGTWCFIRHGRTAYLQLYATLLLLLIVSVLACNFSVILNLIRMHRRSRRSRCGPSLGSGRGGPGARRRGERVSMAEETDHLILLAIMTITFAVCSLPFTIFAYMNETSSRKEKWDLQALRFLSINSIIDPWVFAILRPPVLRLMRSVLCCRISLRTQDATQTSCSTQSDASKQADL
EP2 mod – EP2 receptor (human) modulation; P43116; EP2-expressing cells, cAMP HTRF FRET, PGE2 co-stimulation; induction, % at 25 µM; 260,000 compounds, 0.83% hits; AID 940;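 active means compounds whose cAMP rise, as percent of the full-agonist control response, exceeds 60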;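 further: rat C6 glioma line stably carrying human EP2 under a CMV promoter; the protocol text gives 20 µM as final concentration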
Large screens that a line does not name were inactive; ! = a repeat was not active.

Cc1cccc(NC(=S)NNC(=O)c2csc(C(C)C)c2)c1	Cl transport mod 16 (no result: S1P3 antag)
CCOC(=O)c1c(NC(=O)COC)sc2c1CCC2	EP2 mod 83.0 (no result: Cl transport mod, S1P3 antag)
O=C(CN1CCC(O)(c2cccnc2)CC1)N1CCOCC1	none (no result: Cl transport mod, S1P3 antag, PGE2 EP2 inh)
CCCc1nnc(NC(=O)CCCOc2ccccc2OC)s1	none (no result: Cl transport mod, S1P3 antag)
Cc1cccc(NC(=S)N/N=C/C(C)c2ccccc2)c1C (configuration not stated)	none
Cc1cc(-c2cncnc2C2CCCN(CC(=O)NCc3ccco3)C2)on1 (configuration not stated)	none (no result: Cl transport mod, S1P3 antag, PGE2 EP2 inh)
COC1OC(CO)C(O)C(O)C1O (configuration not stated)	none
CC(=O)c1cccc(NC(=O)c2ccc(-c3ccccc3[N+](=O)[O-])o2)c1	PGE2 EP2 inh 47
CCOc1ccc(CC(=O)N2CCC[C@@H]2Cn2nc(-c3cccs3)ccc2=O)cc1	none (no result: Cl transport mod, S1P3 antag)
Cc1cc(=S)c2cc(Br)ccc2[nH]1	EP2 mod 66 (no result: Cl transport mod, S1P3 antag)
O=C(CC(=O)c1cc(Cl)ccc1O)c1ccccc1	Cl transport mod 10
CCc1nnc(NC(=O)CSc2cc(C)c3ccccc3n2)s1	none (no result: Cl transport mod, S1P3 antag)
Cc1ccccc1NC(=S)NNC(=O)c1csc2c1CCC(C)C2 (configuration not stated)	Cl transport mod 94 (no result: S1P3 antag)
CC(Nc1ccc(Br)cn1)c1cc(Cl)ccc1O (configuration not stated)	S1P3 antag 67.0 (no result: Cl transport mod, PGE2 EP2 inh)
N/C(=N\OC(=O)c1cccs1)C1(c2ccc(Cl)cc2Cl)CC1	PGE2 EP2 inh 54
COc1ccccc1C(=O)NC1CCCCCCC1	none (no result: S1P3 antag)
COc1ccc(CCNc2nc(N3CCCCC3)nc(N3CCCCC3)n2)cc1OC	EP2 mod 61
COc1cc(CN(Cc2ccc3c(c2)OCO3)CC(C)O)ccc1O (configuration not stated)	none (no result: Cl transport mod, S1P3 antag)
Cc1ccc(-c2csc(=S)[nH]2)cc1	Cl transport mod 100
CCCCC(=O)N/N=C/c1ccc(Sc2cccc3cccnc23)o1	none (no result: S1P3 antag)
O=C(NCC1(c2ccccc2)CCCC1)C1(c2ccccc2)CCCC1	EP2 mod 62 (no result: S1P3 antag)
CCC(C)NC(=O)C1CCN(C(=O)c2ccc(Cl)cc2Cl)CC1 (configuration not stated)	none (no result: Cl transport mod, S1P3 antag)
CCOc1ccc2[nH]c(=O)c(CN(Cc3ccc(F)cc3)Cc3nnnn3C3CCCC3)cc2c1	EP2 mod 61.3 (no result: Cl transport mod, S1P3 antag)
COc1ccc(NC(=O)C2CCCN(c3ncccn3)C2)c(OC)c1 (configuration not stated)	none (no result: Cl transport mod, S1P3 antag)
Cn1c(=O)[nH]c(=O)c2c1nc(Br)n2CC(O)CO (configuration not stated)	none (no result: Cl transport mod, S1P3 antag)
CN(C)c1ccc(CN(C)C2CCCCC2)cc1	none (no result: S1P3 antag)
Cc1cc(C)c2cc3c(nc2c1)OC(C)C(=O)N(Cc1ccco1)C3 (configuration not stated)	none (no result: Cl transport mod, S1P3 antag, PGE2 EP2 inh)
CCCCc1ccc(Nc2nc(CCC)cc(=O)[nH]2)cc1	EP2 mod 60.6
COc1cccc(N2CCN(c3ncnc4c3[nH]c3ccc(F)cc34)CC2C)c1 (configuration not stated)	PGE2 EP2 inh 99 (no result: S1P3 antag)
C=CCNC(=O)CSc1nnc(-c2ccccn2)n1-c1ccc(C)c(C)c1	none (no result: Cl transport mod, S1P3 antag)
O=C(CSc1nnc(-c2ccccc2Cl)o1)Oc1ccc(Br)cc1	PGE2 EP2 inh 47! (no result: S1P3 antag)
O=C1CCCN1c1ccc(CNC2(c3ccc(Cl)cc3)CC2)cc1	none (no result: Cl transport mod, S1P3 antag)
Cc1cc(-c2nc(-c3ccc(C(C)(C)C)cc3)no2)no1	none
Fc1ccc(N2CCOCC2)c(NCc2cccc(OCc3cccnc3)c2)c1	none (no result: Cl transport mod, S1P3 antag)
OC(COc1ccc(Cl)cc1Cl)Cn1cnc2ccccc21 (configuration not stated)	none (no result: Cl transport mod, S1P3 antag)
COc1cc(NC(=O)CSc2nc3cc(C)c(C)cc3cc2C)cc(OC)c1	none (no result: Cl transport mod, S1P3 antag)
CC(=O)CSc1ncnc2sc3c(c12)CCCC3	none
O=c1c2cc(Cl)ccc2[nH]c(=S)n1Cc1ccco1	Cl transport mod 20 (no result: S1P3 antag)
COc1ccccc1NC(=O)c1ccc2c(c1)N(Cc1cc(C)ccc1C)C(=O)C(C)(C)O2	EP2 mod 64 (no result: Cl transport mod, S1P3 antag)
CC1=C(CC[C@H](C)CO)O[C@@H]2C[C@@H]3[C@H]4CC[C@H]5C[C@@H](O)CC[C@]5(C)[C@@H]4CC(=O)[C@@]3(C)[C@H]12	PGE2 EP2 inh 65 (no result: Cl transport mod, S1P3 antag)
S=c1[nH]nc(COc2ccc3ccccc3c2)o1	Cl transport mod -5.7 (no result: S1P3 antag)
CCN(CC)S(=O)(=O)c1ccc(C(=O)Nc2nnc(-c3ccco3)o2)cc1	none
COc1cccc(N2CCN(c3ncnc4c3[nH]c3ccccc34)CC2C)c1 (configuration not stated)	none (no result: S1P3 antag)
Oc1ccc(-c2csc(-c3ccccc3)n2)c(O)c1	PGE2 EP2 inh 48.4 (no result: Cl transport mod, S1P3 antag)
CCOC(=O)c1nn(-c2ccc(F)cc2)c2nc(-c3ccccc3)c(C#N)c(=O)n12	EP2 mod 65
CCOc1cc(C)nc(NCc2ccccc2)n1	EP2 mod 63.3 (no result: Cl transport mod, S1P3 antag)
Cc1ccc(C2C(C#N)=C(N)Oc3n[nH]c(-c4cccs4)c32)s1 (configuration not stated)	PGE2 EP2 inh 43.5!
Cc1ccc(NC(=S)c2nc3ccccc3s2)cc1	none (no result: S1P3 antag)
O=C(O)c1ccccc1CSc1nnc2c(n1)[nH]c1ccccc12	EP2 mod 61
Cc1ccc(C(=O)Nc2cccc(C(=O)NCc3ccco3)c2)cc1	S1P3 antag 66.7
O=C(N/N=C/c1cn(-c2cccs2)nc1-c1ccccc1)c1ccc(O)cc1	PGE2 EP2 inh 42
COc1cc2c(cc1OC)C(c1ccccc1)N(Cc1cnc(N(C)C)nc1)CC2 (configuration not stated)	none (no result: Cl transport mod, S1P3 antag)
Oc1cc(CN2COc3ccccc32)c(O)cc1CNC1CCCCC1	PGE2 EP2 inh 118 (no result: Cl transport mod, S1P3 antag)
Cc1ccc(-c2cc(C(=O)Nc3sc4c(c3C#N)CCC4)no2)cc1	none (no result: Cl transport mod, S1P3 antag)
CCC(CC)c1nnc(NC(=O)c2ccc3ccccc3n2)s1	Cl transport mod 16 (no result: S1P3 antag)
O=C(Nc1ccc(Cl)cc1)c1sccc1-n1cccc1	EP2 mod 62.6
c1ccc2c(c1)nc(N1CCCCC1)c1ccccc12	EP2 mod 68
COC(=O)c1ccc(NC(=O)c2cc(-c3ccccn3)nc3ccccc23)cc1	none
NC(=O)c1c(NC(=O)c2ccc3ccccc3c2)sc2c1CCCC2	none (no result: Cl transport mod, S1P3 antag)
CC(C)Oc1ccccc1Cn1c(=O)sc2ccccc21	EP2 mod 83 (no result: Cl transport mod, S1P3 antag)
CCc1c(C)[nH]c2ccc(C)cc2c1=S	none (no result: Cl transport mod, S1P3 antag)
O=C(NC1CC1)[C@@H]1C=CCN1C(=O)Nc1ccccc1C(F)(F)F	none (no result: Cl transport mod, S1P3 antag, PGE2 EP2 inh)
COc1cccc2c1C(=O)c1c(O)c3c(c(O)c1C2=O)C[C@](O)(C(=O)CO)C[C@@H]3O[C@@H]1C[C@H](N)[C@@H](O)[C@H](C)O1	PGE2 EP2 inh 40 (no result: Cl transport mod, S1P3 antag)
Nc1nc(-c2cccc([N+](=O)[O-])c2)cc(-c2cc(-c3cccc([N+](=O)[O-])c3)nc(N)n2)n1	PGE2 EP2 inh 44 (no result: Cl transport mod, S1P3 antag)
CCCn1c(=O)c(C(=O)Nc2ccccc2OC)c(O)c2ccccc21	EP2 mod 67 (no result: Cl transport mod, S1P3 antag)
Cc1ccc(OCC(=O)NNC(=O)C(=O)NC(C)(C)C)cc1	Cl transport mod 13

Source: PubChem (several laboratories)
